Plk1 PBD FP: inhibitors of human Plk1 polo box domain binding; P53350; Plk1 PBD phosphopeptide binding, fluorescence polarization; inhibition, %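 (tested at about 20 µM)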; 0.13% of 97,000 active; AID 693; in the data active = inhibition above about 34%, passing the limit was not always enough
CYP2C9 inhib: human CYP2C9 inhibition. CYP2C9 Supersomes, luciferin-H conversion, luminescence. 20% of 96,000 active. inhibition, % at 5 µM. AID 777;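 active = blocking of liver enzyme CYP2C9 beyond about 50% at 5 µM, limit read from the data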
CYP2C9 activ: activators of human CYP2C9 | recombinant CYP2C9, luciferin-H conversion, luminescence; stronger effect = higher value; factor 1 = untreated enzyme, 0 = blocked | 1.4% of 96,000 active | activation factor at 5 µM | AID 1024;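 active = activation factor of 2 or more for CYP2C9 at a 5 µM dose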;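 also: 0 = sulfaphenazole-blocked wells and 1 = vehicle-only wells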
PLK1 kinase inh: PLK1 (human) kinase inhibition | AID 619 | P53350 | inhibition, % at 10 µM | recombinant PLK1 kinase, TR-FRET peptide phosphorylation | 0.53% of 97,000 active;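 active = inhibition of 50% or more in the single-concentration screen; inactive = inhibition below 50%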;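 also: 0% = DMSO max control and 100% = H-89 dihydrochloride min control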
CYP2C19 act: cytochrome P450 2C19 (human) activation. P33261. recombinant CYP2C19, luciferin-H EGE luminescence; stronger effect = higher value; 0 = fully inhibited enzyme, 1 = untreated enzyme. activation factor at 5 µM. 96,000 tested, under 10 active. AID 1025;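 active = activation factor of at least 2 at 5 µM in the primary screen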;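 also: 0 = wells with 2.5 mM tranylcypromine and 1 = vehicle-only wells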
Target sequence (P33261 whole entry, looked up): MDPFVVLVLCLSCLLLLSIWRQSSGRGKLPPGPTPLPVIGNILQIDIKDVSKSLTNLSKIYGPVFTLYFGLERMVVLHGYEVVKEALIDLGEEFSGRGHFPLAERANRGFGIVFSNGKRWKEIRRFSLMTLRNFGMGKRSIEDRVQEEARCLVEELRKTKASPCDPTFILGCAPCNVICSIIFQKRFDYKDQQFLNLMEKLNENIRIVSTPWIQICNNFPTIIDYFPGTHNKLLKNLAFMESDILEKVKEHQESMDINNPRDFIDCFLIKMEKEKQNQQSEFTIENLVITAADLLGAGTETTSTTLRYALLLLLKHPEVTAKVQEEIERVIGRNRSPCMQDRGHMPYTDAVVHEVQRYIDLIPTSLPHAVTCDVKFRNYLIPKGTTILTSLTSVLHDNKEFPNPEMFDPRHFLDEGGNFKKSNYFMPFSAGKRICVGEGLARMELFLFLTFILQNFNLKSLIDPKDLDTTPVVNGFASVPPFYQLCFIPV
CYP2C19 inhib: inhibitors of human CYP2C19 | inhibition, % at 5 µM | CYP2C19 Supersomes, luciferin-H EGE luminescence, 30 min | P33261 | 21% of 96,000 active | AID 778;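 active = CYP2C19 inhibition above a set limit at 5 µM in the primary screen, cut at about 50% in these data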;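 also: plate controls were negative control wells for no effect and 2.5 mM tranylcypromine positive control for full effect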
* = called active by the depositor; . = no result given. Hits are enriched below; roughly 28% of the tested compounds scored in any of these assays.

SMILES | Plk1 PBD FP | CYP2C9 inhib | CYP2C9 activ | PLK1 kinase inh | CYP2C19 act | CYP2C19 inhib
C=CCOc1cccc(C2C(C(=O)c3ccc(C)o3)=C(O)C(=O)N2Cc2ccncc2)c1 (configuration not stated) | -31 | 62* | 0.4 | -7 | 0.9 | 12
CCOC(=O)c1ccc(NC(=O)CNS(=O)(=O)c2ccccc2)cc1 | 9 | . | . | -22 | . | .
CC1=CCC(COC(=O)Nc2ccccc2)CC1 (configuration not stated) | 16 | 8 | 0.9 | 0 | 0.5 | 46
N#CC1=C2SCN(Cc3ccccc3)CN2C(=O)CC1c1ccccc1F (configuration not stated) | -9 | 65* | 0.4 | -11 | 0.6 | 42
CCC(C)C(NC(=O)C1CCC(C)CC1)C(=O)Nc1cc(OC)ccc1OC (configuration not stated) | -1 | 69* | 0.3 | -1 | 0.9 | 12
Cc1ccccc1-c1nc2cc(N)ccc2o1 | -12 | 27 | 0.7 | -10 | 0.7 | 33
Cc1[nH]nc2c1C(c1cccc(O)c1)C1=C(CC(C)(C)CC1=O)N2 (configuration not stated) | 14 | 32 | 0.7 | -13 | 1 | -1
Cc1ccc(CNC(=O)CCCn2c(=O)[nH]c3ccccc3c2=O)cc1 | 3 | 20 | 0.8 | -6 | 0.9 | 5
Cc1cc(C)cc(CSc2nnc(C)c(=O)[nH]2)c1 | -1 | 86* | 0.1 | -8 | 0.8 | 16
O=C(CSc1nnnn1-c1cccc2c1CCCC2)N1CCCCC1 | 11 | . | . | 8 | . | .
O=C(NC1CCCCC1)C(c1ccccc1)N(C(=O)Cc1ccsc1)c1ccccc1 (configuration not stated) | 35 | 1 | 1 | -7 | 1 | -4
Cc1onc(-c2ccccc2Cl)c1C(=O)Nc1cccnc1 | -12 | 15 | 0.9 | -9 | 0.8 | 19
COc1ccc(/C=N/NC(=O)c2ccc(COc3ccccc3Cl)o2)cc1 | 12 | 50 | 0.5 | -15 | 0.6 | 35
CNC(=O)CSc1nc2c(c(=O)n(C)c(=O)n2C)n1Cc1ccc(C)cc1 | -3 | 11 | 0.9 | -11 | 0.7 | 32
O=C(OCCCCN1C(=O)c2ccccc2C1=O)c1n[nH]c2ccccc12 | -15 | 86* | 0.1 | -1 | 0.2 | 84*
C/C(=N\OC(=O)c1ccccc1F)c1nccs1 | 11 | 3 | 1 | -5 | 0.9 | 10
O=C(Nc1ccc2c(c1)OCCO2)C1CCN(c2cnccn2)CC1 | 11 | 16 | 0.8 | -6 | 0.8 | 21
COc1ccc(Cl)cc1C(=O)NCC(C)C | 0 | -213 | 3.1* | 6 | 0.9 | 14
O=C(CSc1nnnn1-c1ccc(O)cc1)Nc1cccc(S(=O)(=O)N2CCCC2)c1 | 16 | 38 | 0.6 | -6 | 0.1 | 93*
CC(=NCCCn1ccnc1)C1=C(O)c2ccccc2C1=O | 4 | 81* | 0.2 | -9 | 0.5 | 46
Cn1c(SCC(=O)N2CCN(c3ccccc3)CC2)nnc1-c1ccccc1 | -30 | 4 | 1 | -10 | 1 | 1
N#Cc1c(C(F)(F)F)cc(-c2ccco2)nc1SCc1ccncc1 | 11 | 92* | 0.1 | -4 | 0.1 | 87*
c1ccc(-c2ccc(OCCOCCn3cncn3)cc2)cc1 | 24 | 67* | 0.3 | -9 | 0.1 | 95*
Cc1nnc(NC(=O)CSc2nnc(C)n2Cc2ccccc2)s1 | 1 | . | . | -6 | . | .
Cc1ccc(-c2nc3sc4c(c3c(=O)n2N)CC(C)(C)OC4)cc1 | 5 | 10 | 0.9 | -8 | 1.2 | -16
SMILES | Plk1 PBD FP | CYP2C9 inhib | CYP2C9 activ | PLK1 kinase inh | CYP2C19 act | CYP2C19 inhib
CCn1c(COc2cccc(C)c2)nnc1SCC(=O)Nc1cccc(C(=O)OC)c1 | 10 | 56* | 0.4 | -9 | 0.7 | 32
O=C(Nc1ccc2nc(-c3ccco3)c(-c3ccco3)nc2c1)NC1CC1 | -6 | . | . | 38 | . | .
Cc1ccc2c(c1)c1c3n2CCN(C(=O)Cn2c(-c4ccccc4)noc2=O)C3CCC1 (configuration not stated) | -34 | 50* | 0.5 | -18 | 0.9 | 9
N#CC(c1cccc(Cl)c1)c1ccc2c(C(F)(F)F)cc(C(F)(F)F)nc2n1 (configuration not stated) | -2 | 78* | 0.2 | -2 | 0.7 | 29
CCC(C)(C(=O)NC1CCCCC1)N(C(=O)CNC(C)=O)c1c(C)n(C)n(-c2ccccc2)c1=O (configuration not stated) | -18 | -24 | 1.2 | -6 | 1.1 | -11
Cc1ccc2c(c1)nnn2C1CCN(S(=O)(=O)c2ccc(C(=O)NC3CCCC3)cc2)CC1 | . | 50* | 0.5 | . | 0.8 | 21
Cc1cccc(C)c1OC(=O)CSc1nnc(-c2ccccc2O)o1 | -5 | 67* | 0.3 | -4 | 0.2 | 75*

From PubChem
